Inconclusive results are not listed. The source made the active and inactive calls. How the source made its calls: active means hit-call score of the fitted dose curve at least 0.9, where 1 is the maximum; inconclusive means response in the unintended direction; inactive means score below 0.9.

The nature of this assay: TOX21_p53_BLA_p4_viability: Viability Assessment in the Tox21 HCT-116 p53 Agonism Beta-lactamase Assay, Phase 4 (AID 2283597).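 Further: hits lower the luminescence signal meaning cytotoxicity.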 From the text: TOX21_p53_BLA_p4 is a cell-based, single-readout assay that uses HCT116, a human intestinal cell line, […] in a 1536-well plate.TOX21_p53_BLA_p4_viability is an assay readout measuring cellular ATP content and detected with CellTiter-Glo Luciferase-coupled ATP quantitation.TOX21_p53_BLA_p4_viability used a type of viability reporter where loss-of-signal activity can be used to understand changes in the cell viability. Furthermore, this assay endpoint can be referred to as a secondary readout, because this assay has produced multiple assay endpoints where this one serves a viability function. To generalize the intended target to other relatable targets, this assay endpoint is annotated to the cell cycle intended target family, where the subfamily is cytotoxicity.
Thawing Method: Place 14 mL of pre-warmed thaw medium into a 15 mL of conical tub. Remove the vial of cells to be thawed from liquid nitrogen and thaw rapidly by placing at 37C in a water bath with gentle agitation for 1-2 minutes. Decontaminate the vial by wiping with 70% ethanol before opening in a biological safety cabinet. Transfer the vial contents drop-wise into 14 mL of thaw medium in a sterile 15-mL conical tub. Centrifuge cells at 900 rpm for 4 minutes and resuspend in thaw medium. Transfer contents to the T75 tissue culture flask containing Thaw Medium and place flask in a humidified 37C/5% CO2 incubator. Switch to growth medium at first passage.Propagation Method: Aspirate medium, rinse once in DPBS, add 0.25% Trypsin/EDTA and swirl to coat the cell evenly. Add an equal volume of Growth Medium to inactivate Trypsin after 2-3 minutes incubation at 37C. Centrifuge cells at 900 rpm for 4 minutes and resuspend in growth medium. Cell should be passage or fed at least twice a week.Assay Protocol: Harvest cells from culture in growth medium and resuspend in assay medium. 2.2 Dispense 4000 cells/5 uL/well into 1536-well black/clear bottom plates using a Multidrop dispenser. After the cells were incubated at 37C for 5 hours, 23 nL of compounds dissolved in DMSO were transferred to the assay plate by a PinTool resulting in a 217-fold dilution. Incubate the plates for 16 hours at 37C, 5% CO2. Add 1 uL of 6X LiveBLAzer FRET B/G (CCF4-AM) Substrate Mixture to each well using a BioRAPTR dispenser and incubate the plates at room temperature for 2 hours. Measure fluorescence intensity at 460 and 530 nm emission and 405 nm excitation by an Envision detector. Data is expressed as the ratio of 460nm/530nm emissions. Add 4 uL of Cell-titer Glo to each well using BioRAPTR and incubate the plates at room temperature for […]. For cell viability readout that measures cytotoxicity, 4 ul/well of CellTiter-Glo reagent was added into the assay plates using a Flying Reagent Dispenser. After 30 min incubation at room temperature, the luminescence intensity in the plates was measured using a ViewLux plate reader.
As for `[Cl][Nd]([Cl])[Cl]`, the compound was classed as inactive.
For the compound `COc1ccc([C@@H]2CC(=O)c3c(O)cc(O[C@@H]4O[C@H](CO[C@@H]5O[C@@H](C)[C@H](O)[C@@H](O)[C@H]5O)[C@@H](O)[C@H](O)[C@H]4O)cc3O2)cc1OC`, the compound was called inactive.
For the compound `CC1=NN(c2cc(S(=O)(=O)O)ccc2Cl)C(=O)C1N=Nc1ccccc1` (stereo not given), the compound was called inactive.
As to `CC(=O)Nc1ccc2c(c1)Cc1cc(NC(C)=O)ccc1-2`, the call was inactive.
As to `Nc1ccc(-c2ccc(F)cc2)cc1`, the compound was classed as inactive.
For the compound `CC1=CC[C@H](C(C)C)C=C1`, the compound was called inactive.
As for `Cc1cccc(N(C)C(=S)Oc2ccc3ccccc3c2)c1`, the compound was called inactive.
With `Cc1cc(C)c(C)c(C)c1`, the result was inactive.
On the same count and under the same terms, the result for `CCN(CC#N)c1cccc(C)c1` reads “inactive”; that for `NC(=O)NNC(N)=O`, “inactive”.
In the case of `CCOC(=O)c1ccccc1C(=C1C=C(Br)C(=O)C(Br)=C1)c1cc(Br)c(O)c(Br)c1`, the AC50 is 9.49 µM (active).
On to `Cc1oncc1C(=O)Nc1ccc(C(F)(F)F)cc1`, for which the outcome was inactive.
With `CN(C)c1ccc(C(=N)c2ccc(N(C)C)cc2)cc1`, the result was inactive.
Still for that read-out and setting: the value for `CC1(C)O[C@@H]2C[C@H]3[C@@H]4C[C@H](F)C5=CC(=O)CC[C@]5(C)[C@H]4[C@@H](O)C[C@]3(C)[C@]2(C(=O)CO)O1` was “inactive”; that for `O=C(Nc1ccccc1)c1ccccc1O` was “inactive”; that for `O=C1OC(=O)c2cc(Oc3ccc4c(c3)C(=O)OC4=O)ccc21` was “inactive”.
`CCCCCCCCCCCCCCCCCC#N`: the result was inactive.
`Cc1cc(O)c(Cl)c(C)c1Cl`: the AC50 is 61.7 µM (active).
`O=C(O)c1cc(Cl)cc([N+](=O)[O-])c1Cl`: the compound was classed as inactive.
Same read-out and setting: the value for `O=C(O)CC(C(=O)O)C(CC(=O)O)C(=O)O` (stereo not given) was “inactive”; that for `O=S(=O)(O)c1ccc2cc(O)c(S(=O)(=O)O)cc2c1` was “inactive”; that for `CCCOCCOCCOCCO` was “inactive”.
As to `CC(=O)OCC(=O)[C@@]12N=C(C)O[C@@H]1C[C@H]1[C@@H]3CCC4=CC(=O)C=C[C@]4(C)[C@H]3[C@@H](O)C[C@@]12C`, the result was inactive.
For `CCCCCCCCCCCSCC(=O)O`, the concentration at half-maximal activity (AC50) is 84 µM (active).
For `COC(=O)c1c(C)cc(O)c(C)c1O`, the compound was classed as inactive.
Consider `O=P(O)(O)Oc1ccccc1`, for which the call was inactive.
As for `CC(C)=CCCC(C)C=O` (stereo not given), the outcome was inactive.
Turning to `CCN(Cc1cccc(S(=O)(=O)O)c1)c1ccc(C(=C2C=CC(=[N+](CC)Cc3cccc(S(=O)(=O)[O-])c3)C=C2)c2ccccc2)cc1`, the call was inactive.
With `CCCNC(=O)NS(=O)(=O)c1ccc(Cl)cc1`, the compound was called inactive.
For `N#CCc1ccc(Cl)cc1Cl`, the compound was classed as inactive.
Turning to `COCC(C)N` (stereo not given), the compound was classed as inactive.
On to `CC(C)c1ccc2c(c1)CC[C@H]1[C@](C)(CN)CCC[C@]21C`, for which the AC50 was 49.6 µM (active).
For `Cc1cc(C)c(C)c(O)c1`, the call was inactive.
Still for that read-out and setting: the result for `O=C(O)c1cc2ccccc2nc1C(=O)O` reads “inactive”; that for `OC1CCCCCCCCCCC1`, “inactive”; that for `C=C1[C@H]2CC[C@@H]3[C@H]2C(C)(C)CCC[C@]13C`, “inactive”.
For `CC(C)CC(O)Cc1ccccc1` (stereo not given), the call was inactive.
As for `O=C(Nc1ccccc1SSc1ccccc1NC(=O)c1ccccc1)c1ccccc1`, the outcome was inactive.
As for `O=C1c2ccccc2C(=O)C1c1nc2ccccc2c(Br)c1O`, the compound was called inactive.
Consider `CC(=O)Nc1nnc(S(N)(=O)=O)s1`, for which the result was inactive.

The term AC50 denotes the midpoint of the concentration-response curve, whichever way the signal moves.

Source of the values: PubChem BioAssay (EPA / NIEHS).
